Potency data for 40 compounds are collected here from PubChem BioAssay (Tox21).

Molecules are shown by their SMILES. Values joined by “and” are separate entries in the source; they are usually repeats but may differ in a detail not shown here. Equal values may be shown once. Inconclusive results are not listed. Where a call stands in place of a potency, no number is given. Active and inactive are the calls of the source. The call rests on the fitted dose curve; in most records, active means well fitted activation curve with a large enough effect in the signal ratio in the repeat runs (not every such curve was filed as active); inconclusive means weak or mixed curves, or effect the other way; inactive means flat fitted curve, though single readings scatter; the % refers to the signal ratio.
Potency means the concentration at half of the fitted maximal effect.

Estrogen receptor beta (Homo sapiens), sequence (Q92731 whole entry, looked up): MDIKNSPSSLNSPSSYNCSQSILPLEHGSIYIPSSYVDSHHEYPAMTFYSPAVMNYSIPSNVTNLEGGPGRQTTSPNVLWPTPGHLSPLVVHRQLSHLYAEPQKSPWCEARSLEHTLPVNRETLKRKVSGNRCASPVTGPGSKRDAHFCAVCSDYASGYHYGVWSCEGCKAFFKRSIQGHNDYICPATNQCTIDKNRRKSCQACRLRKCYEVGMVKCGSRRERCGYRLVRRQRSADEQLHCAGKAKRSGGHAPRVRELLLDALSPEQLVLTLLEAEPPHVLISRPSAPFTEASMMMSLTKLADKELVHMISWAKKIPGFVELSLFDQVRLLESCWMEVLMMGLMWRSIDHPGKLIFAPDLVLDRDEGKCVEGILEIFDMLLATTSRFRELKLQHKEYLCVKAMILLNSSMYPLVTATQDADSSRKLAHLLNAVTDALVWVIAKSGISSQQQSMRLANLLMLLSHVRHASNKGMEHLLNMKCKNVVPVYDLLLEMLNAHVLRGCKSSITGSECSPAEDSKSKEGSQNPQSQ

The assay concerns the target Estrogen receptor beta (Homo sapiens) (UniProt Q92731). Description: qHTS assay to identify small molecule agonists of the estrogen receptor beta (ER-beta) signaling pathway (AID 1259377). The settings on record: ER-beta-UAS-bla HEK293T, beta-lactamase FRET ratio, 16 h; series mostly up to 92.4 µM. The source says: U.S. Tox21 Program National Center for Advancing Translational Sciences [NCATS] NIH Chemical Genomics Center [NCGC] U.S. Environmental Protection Agency [EPA] National Institutes of Environmental Health Sciences [NIEHS] National Toxicology Program [NTP] U.S. Food and Drug Administration [FDA] Tox21 Assay Overview: Estrogen receptor (ER), a nuclear hormone receptor, plays an important role in development, metabolic homeostasis and reproduction. Two subtypes of ER, ER-alpha and ER-beta, have similar expression patterns with some uniqueness in both types. Endocrine disrupting chemicals (EDCs) and their interactions with steroid hormone receptors like ER causes disruption of normal endocrine function. To identify the compounds that activate ER signaling, an ER beta-UAS-bla GripTite cell line (Life technologies, Madison, WI, USA) containing a beta-lactamase reporter gene under the control of an Upstream Activator Sequence (UAS) was used to screen Tox21 10K compound library.
Tox21 Assay Protocol Summary: ER-beta-UAS-bla HEK293T cells were dispensed at 2,000 cells/5 uL of assay medium containing 2% charcoal stripped FBS per well into black wall/clear-bottom 1536-well plates using a Multidrop Combi (ThermoFisher Scientific, Waltham, MA) dispenser. After the assay plates were incubated at a 37C and 5% CO2 for 6 hr, 23 nL of compounds dissolved in DMSO, positive controls or DMSO only was transferred to the assay plate by a Pintool station (Kalypsys, San Diego, CA). The plates were incubated at 37C and 5% CO2 for 16 hr. Then 1 uL of LiveBLAzerTM B/G FRET substrate was added using a BioRAPTR FRD (Flying Reagent Dispenser, Aurora Discovery, San Diego, CA). After the plates were incubated at room temperature for 2 hours, fluorescence intensity was measured by an Envision plate reader (PerkinElmer, Shelton, CT).
With `N#Cc1cccnc1`, the Potency result was “inactive”. The same measure for `CCCCOC(=O)COC(=O)c1ccccc1C(=O)OCCCC`: “inactive”. For the compound `CCC/C=N/O`, the Potency entry is “inactive”.

Consider `CC1(C)C(C(=O)OC(C#N)c2cccc(Oc3ccccc3)c2)C1(C)C` (stereo not given), for which the Potency entry is “inactive”. The same measure for `CC1=C(C(=O)Nc2ccccc2)SCCO1`: “inactive”; for `CSc1nc(NC(C)C)nc(NC(C)C)n1`: “inactive”; for `CC(O)CN(CC(C)O)CC(C)O` (stereo not given): “inactive”. The same measure for `COc1ccc(CO)cc1`: “inactive”; for `Clc1ccccc1-c1nnc(-c2ccccc2Cl)nn1`: “inactive”; for `CNC(=O)CSP(=S)(OC)OC`: “inactive”. As for `S=c1[nH]c2ccccc2[nH]1`, the Potency entry was “inactive”.

With `C[C@]12CC[C@H]3[C@@H](CCC4=CC(=O)CC[C@@H]43)[C@@H]1CC[C@@H]2O`, the Potency is 540 nM (active) and 4.22 µM (active).

`O=[N+]([O-])/N=C1\NCCN1Cc1ccc(Cl)nc1`: the Potency entry was “inactive”. The same measure for `O=P(OCCCl)(OCCCl)OCCCl`: “inactive”; for `ClC(Cl)(Cl)Br`: “inactive”; for `O=C1Nc2ccc(Cl)cc2C(c2ccccc2)=NC1O` (stereo not given): “inactive”.

Turning to `CCOC(=O)c1ccccc1N`, the Potency result is “inactive”. With `ClC(Cl)(Cl)c1ccccc1`, the Potency result was “inactive”. The same measure for `CCCCCCCCCCCCCl`: “inactive”; for `COc1ccc(O)c(C(C)(C)C)c1`: “inactive”; for `CCOP(=S)(OCC)SCn1c(=O)oc2cc(Cl)ccc21`: “inactive”. On to `CCN(CC)C(=O)C(C)Oc1cccc2ccccc12` (stereo not given), for which the Potency entry was “inactive”. Take `Cc1ccc([N+](=O)[O-])cc1`: the Potency result was “inactive”. Consider `O=NN1CCOCC1`, for which the Potency result is “inactive”. The same measure for `C=C(C)C#N`: “inactive”. The same measure for `ClCc1ccccn1`: “inactive”. In the case of `COP(=O)(NC(C)=O)SC` (stereo not given), the Potency result is “inactive”. Regarding `O=C(O)CF`, the Potency result was “inactive”. The same measure for `Cn1c(-c2ccccc2)cc(-c2ccccc2)[n+]1C`: “inactive”; for `Cc1cccc(N=Nc2ccc(N(C)C)cc2)c1`: “inactive”.

`CCNCC`: the Potency result was “inactive”.

Take `CC(C)CON=O`: the Potency entry is “inactive”. The same measure for `CC1(C)Cc2cccc(O)c2O1`: “inactive”; for `CN(C)P(=O)(N(C)C)N(C)C`: “inactive”; for `CS(=O)(=O)NC(=O)c1cc(Oc2ccc(C(F)(F)F)cc2Cl)ccc1[N+](=O)[O-]`: “inactive”. The same measure for `Oc1ccc(Cl)cc1Cl`: “inactive”; for `Cc1cc(Cl)ccc1N=CN(C)C`: “inactive”; for `CC(C)COC(=O)c1ccccc1C(=O)OCC(C)C`: “inactive”. With `O=[N+]([O-])c1ccc(Nc2ccccc2)cc1`, the Potency result is “inactive”. With `NC(=O)CN1CCCC1=O`, the Potency entry was “inactive”.
